Values joined by “and” are separate entries in the source; they are usually repeats but may differ in a detail not shown here. Equal entries are not always repeated. In all, about 5,500 compounds went through this assay and about 2,000 (36%) were called active. Another 18% or so got no clear call; they are omitted. Cut-off read from the data, not from the text of the source: active = normalized growth mostly below about 0.91 (no sharp cut-off); inconclusive = no clear call, values can overlap the other calls; inactive = mostly above about 0.92. Some of the results follow.
Assay: chemical genetic growth profiling, strain panel (AID 1159580);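 note: tested at 20 µM; growth read once vehicle control cultures reached saturation at 30 °C; 1 = growth at the plate median or of vehicle wells; lower values mean less growth of the strain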
Conditions: S. cerevisiae deletion strains, growth OD

Measured: normalized growth

COc1cc(C(=O)N2CCOCC2)cc(OC)c1OC
active: locus YCL029C, strain bik1, active compounds read low 0.726 | locus YDL192W, strain arf1, active compounds read low 0.101 | locus YDR101C, strain arx1, active compounds read low 0.494 | locus YDR318W, strain mcm21, active compounds read low 0.0684 | locus YDR388W, active compounds read low 0.0657 | locus YDR502C, strain sam2, active compounds read low 0.111 | locus YER110C, active compounds read low 0.264 | locus YGL078C, strain dbp3, active compounds read low 0.138 | locus YGL086W, strain mad1, active compounds read low 0.0586 | locus YGR135W, strain pre9, active compounds read low 0.0725 | locus YGR252W, strain gcn5, active compounds read low 0.211 | locus YHR079C, strain IRE1 (second series), active compounds read low 0.578 | locus YHR094C, strain hxt1, active compounds read low 0.127 | locus YHR200W, strain rpn10, active compounds read low 0.122 | locus YIL125W, strain kgd1, active compounds read low 0.198 | locus YIR030C, strain dcg1, active compounds read low 0.292 | locus YJL168C, strain set2, active compounds read low 0.202
inactive: locus YAL013W, strain DEP1, active compounds read low 1.01 | locus YAL021C, strain ccr4, active compounds read low 1.01 | locus YAL026C, strain drs2, active compounds read low 0.974 | locus YAL030W, strain snc1, active compounds read low 0.984 | locus YBL061C, strain skt5, active compounds read low 0.967 | locus YBR009C, strain hhf1, active compounds read low 1.01 | locus YBR021W, strain FUR4, active compounds read low 0.997 | locus YBR023C, strain chs3, active compounds read low 0.971 | locus YBR171W, strain sec66, active compounds read low 0.972 | locus YBR229C, strain ROT2, active compounds read low 1.01 | locus YBR231C, strain swc5, active compounds read low 0.983 | locus YBR279W, strain paf1, active compounds read low 0.983 | locus YCL011C, strain gbp2, active compounds read low 0.993 | locus YCL016C, strain dcc1, active compounds read low 1 | locus YCL061C, strain MRC1, active compounds read low 0.978 | locus YCL069W, strain vba3, active compounds read low 0.972 | locus YCR088W, strain abp1, active compounds read low 0.978 | locus YDL005C, strain med2, active compounds read low 0.969 | locus YDL035C, strain GPR1, active compounds read low 1.02 | locus YDL040C, strain nat1, active compounds read low 0.974 | locus YDL074C, strain BRE1, active compounds read low 1.01 | locus YDL101C, strain DUN1, active compounds read low 1.02 | locus YDL134C, strain PPH21, active compounds read low 1.01 | locus YDL185W, strain tfp1, active compounds read low 1.01 | locus YDR001C, strain nth1, active compounds read low 0.98 | locus YDR069C, strain doa4, active compounds read low 0.992 | locus YDR137W, strain rgp1, active compounds read low 0.989 | locus YDR150W, strain NUM1, active compounds read low 1.02 | locus YDR159W, strain sac3, active compounds read low 0.961 | locus YDR162C, strain NBP2, active compounds read low 1 | locus YDR195W, strain ref2 0.937 | locus YDR297W, strain sur2, active compounds read low 0.999 | locus YDR334W, strain swr1, active compounds read low 0.966 | locus YDR335W, strain msn5, active compounds read low 0.979 | locus YDR392W, strain spt3, active compounds read low 1.02 | locus YEL003W, strain gim4, active compounds read low 0.985 | locus YEL037C, strain rad23, active compounds read low 0.988 | locus YEL061C, strain CIN8 (second series), active compounds read low 0.964 | locus YEL061C, strain CIN8, active compounds read low 1 | locus YER015W, strain faa2, active compounds read low 0.989 | locus YER016W, strain bim1, active compounds read low 0.987 | locus YER111C, strain swi4, active compounds read low 0.945 | locus YER155C, strain BEM2 (second series), active compounds read low 0.994 | locus YER155C, strain BEM2, active compounds read low 1.01 | locus YER167W, strain BCK2, active compounds read low 1.02 | locus YFR010W, strain ubp6, active compounds read low 0.962 | locus YGL167C, strain pmr1, active compounds read low 0.971 | locus YGL173C, strain kem1, active compounds read low 0.985 | locus YGL227W, strain vid30, active compounds read low 0.978 | locus YGL240W, strain doc1, active compounds read low 0.991 | locus YGL248W, strain PDE1, active compounds read low 1.01 | locus YGL253W, strain hxk2, active compounds read low 0.97 | locus YGR078C, strain PAC10, active compounds read low 1 | locus YGR229C, strain SMI1, active compounds read low 1.01 | locus YHR013C, strain ard1, active compounds read low 0.997 | locus YHR027C, strain rpn1, active compounds read low 0.995 | locus YHR030C, strain SLT2, active compounds read low 1.01 | locus YHR079C, strain IRE1, active compounds read low 1.04 | locus YHR129C, strain ARP1, active compounds read low 0.998 | locus YHR142W, strain chs7, active compounds read low 0.982 | locus YIL066C, strain RNR3, active compounds read low 1.02 | locus YIL073C, strain SPO22, active compounds read low 1.09 | locus YJL092W, strain hpr5, active compounds read low 0.972 | locus YJL095W, strain BCK1 (second series), active compounds read low 0.979 | locus YJL095W, strain BCK1, active compounds read low 0.991 and 0.987 | locus YJL115W, strain asf1, active compounds read low 0.987 | locus YJL129C, strain trk1, active compounds read low 0.958 | locus YJL134W, strain LCB3, active compounds read low 1.01 | locus YJL154C, strain vps35, active compounds read low 0.974 | locus YJL164C, strain tpk1, active compounds read low 0.999 | locus YJL166W, strain qcr8, active compounds read low 1.02 | locus YJL187C, strain SWE1 (second series), active compounds read low 1.01 | locus YJR043C, strain POL32, active compounds read low 1.02 | locus YJR066W, strain TOR1, active compounds read low 0.984
